# IL1B secr inh – inhibitors of inflammasome signaling (IL-1 beta secretion); THP-1 LPS/ATP IL-1B secretion, AlphaLISA, 16 h; stronger effect = lower value; activity change, % at 57.5 µM; 4.7% of 360,000 active; AID 743279; in the data active = activity change below about -50%; inconclusive = mostly about -30% to -49%
#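 THP-1 cells pretreated 1 hr with compounds (up to 57.5 uM final), then stimulated with LPS (250 ng/mL final) plus ATP (1.25 mM final); secreted IL-1B measured by AlphaLISA after 16 hr, decreased signal indicating inhibition.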
# DT40 TDP1 CPT – DT40-hTDP1 cell growth loss with CPT; chicken DT40 Tdp1-/-;hTDP1 cells + 20 nM CPT, ATP luminescence, 48 h; Potency, µM (series often up to 46.2 µM), for the others: top-dose activity change, negative = growth inhibition, most hits filed as inhibitors; 12% of 420,000 active; note: potency is the fitted concentration of half-maximal effect; nearly all actives have a fitted effect of over 55% in size
#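 Cell growth measured by CellTiter-Glo luminescence after a minimum 48 h, 37 C compound exposure with 20 nM CPT in Tdp1-knockout DT40 cells stably expressing hTDP1, seeded 400/well; qHTS titration format.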
# DT40 TDP1 no CPT – qHTS for Inhibitors of human tyrosyl-DNA phosphodiesterase 1 (TDP1): qHTS in cells in absence of CPT; Potency, µM (doses to about 46.2 µM), without a hit: at the highest dose activity change, negative = growth inhibition, most hits filed as inhibitors; AID 686978, 2013; 15% of 420,000 active; DT40 Tdp1-/- hTDP1 cells, no CPT, ATP luminescence, 48 h; note: potency is the fitted concentration of half-maximal effect; nearly all actives have a fitted effect of over 55% in size
#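 DT40 Tdp1-/-;hTDP1 cells, no CPT (DMSO vehicle only), 400 cells/well; compounds pin-transferred; ≥48 hr, 37 °C; CellTiter-Glo 30 min RT dark, luminescence read.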
# HT1080 IDH1KD tx – kills HT-1080 cells with IDH1 knockdown; HT-1080 IDH1 knockdown viability, ATP luminescence, 48 h; Potency, µM (doses to about 46.1 µM), inactives show at the top dose activity, negative = toxicity, usual class: cytotoxic; 2% of 360,000 active;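 note: potency is the fitted concentration of half-maximal effect; 0% = DMSO wells and -100% = cell-free medium wells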
#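 IDH1KD HT-1080 cells, 750/well, RPMI + 5% FBS; compound pinned after 2 h settling; 48 h, 37 °C; CellTiter-Glo luminescence; % activity normalised to DMSO and no-cell wells; curves fitted, classed by r2 and efficacy.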
# HT1080NT lethal – kills 2HG-producing HT-1080-NT fibrosarcoma cells; 1.6% of 360,000 active; HT-1080-NT fibrosarcoma viability, CellTiter-Glo ATP luminescence, 48 h; Potency, µM (titrated, usually from 46.1 µM), without a hit: at the top dose activity, negative = less viability, most hits filed as cytotoxic;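 note: NT is the 2HG producing partner of a matched IDH1 knockdown line; potency is the fitted concentration of half-maximal effect; 0% = DMSO-treated cells and -100% = media-only wells without cells; nearly all actives have a fitted effect of over 55% in size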
#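 HT-1080-NT; 750 cells/well; 5% FBS RPMI; 48 h compound, 37 degrees C; CellTiter-Glo luminescence; curve fitting and curve-class assignment.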
# The depositor's hits bear a star; u = inconclusive; x = not tested or not shown; [ ] = another dose, or the depositor's remark. Shown are actives, neighbours in structure and some others; about 19% of the full set was active somewhere. Unless noted, calls come from the whole dose curve; as a rule, active = well fitted curve in the direction sought with a large enough effect; inconclusive = small, poorly fitted or top-dose-only effect, or another doubt; inactive = no such curve, though single readings can be large; an effect the other way counts as inactive or inconclusive. Unless noted, % is set by controls: 0 for no effect and ±100 for the full control effect.
SMILES,IL1B secr inh,DT40 TDP1 CPT,DT40 TDP1 no CPT,HT1080 IDH1KD tx,HT1080NT lethal
Cc1nn(-c2cccc(Cl)c2)c(Cl)c1/C=N/NC(=O)c1cccs1,-2,16µM*,13µM*,u,-2%
Cc1ccc(S(=O)(=O)NCCc2nnc3ccc(SCc4ccc(F)cc4)nn23)cc1,x,16µM*,18µM*,x,x
COC(=O)c1cccc2c1NC(=O)C2=O,17,-3%,21µM*,-26%,-15%
CC1(C(=O)NS(=O)(=O)C2CC2)CCCN(C(=O)COCc2ccccc2)C1 (stereo unspecified),-15,6.5µM*,2.3µM*,u,-2%
COc1ccc(/C=C2/SC(=S)N(n3c(C)ccc3C)C2=O)cc1,-8,u,15µM*,-1%,5%
COc1cc2ccnc(Cc3cccc(OC)c3OC)c2cc1OC,-24,u,13µM*,-29%,-14%
CCOc1ccc(C(=O)Nc2ccc3nc(SCC(=O)N(C)c4ccccc4)sc3c2)cc1,x,2.1µM*,3.7µM*,x,x
Cc1nc(N2CCN(C(=O)c3ccco3)CC2)c2c3c(sc2n1)CCC3,u,16µM*,12µM*,-29%,-29%
Cc1nc2cc(C(=O)N3CCN(C)CC3)ccc2n1C,9,5%,24%,12%,4%
N=c1n(CCN2CCCCC2)c2ccccc2n1CC(O)COc1ccc(Cl)cc1Cl (stereo unspecified),x,3.7µM*,4.6µM*,x,x
COc1cc2nc(N3CCN(C)CC3)nc(NC(C)C)c2cc1OC,x,u,18µM*,-2%,-22%
O=c1c2sc3ccccc3c2[nH]c(=S)n1CCN1CCOCC1,52,14%,5%,13%,11%
CCOC(=O)c1c(NC(=O)CSc2nnnn2C)sc(C)c1-c1ccc(C)cc1,u,u,16µM*,8.9µM*,u
CCc1ccc(NC(=O)C[n+]2cc(-c3ccc(C)cc3)n3c2CCC3)cc1,u,2.3µM*,3.7µM*,-26%,u
O=C(CCS(=O)(=O)c1cccs1)N1CCN(c2ccc(F)cc2)CC1,8,-28%,-29%,-11%,-1%
COc1ccc(C(=O)NN2CC(O)=C(c3nc4ccccc4n3C)C2=N)cc1OC,9,-5%,4%,0%,6%
CN(C)c1ccc(CNc2ncnc3sccc23)cc1,14,4.1µM*,2.1µM*,u,u
C[C@H]1C=C2C=C[C@H](C)[C@H](CC[C@@H]3C[C@@H](O)CC(=O)O3)[C@H]2[C@@H](OC(=O)[C@@H](C)CCO)C1,x,27µM*,27µM*,x,x
COc1ccc(OC)c(NC(=O)C2(C)CCN2Cc2ccc(SC)cc2)c1 (stereo unspecified),-6,7%,-30%,-9%,3%
CC1(C(=O)NCc2cccnc2)Cc2c(-c3cccc(C(F)(F)F)c3)ccnc2O1 (stereo unspecified),68,23µM*,21µM*,u,u
CCCCNc1cc(C)nc(NCc2ccccc2)n1,-98*,9.2µM*,5.8µM*,23µM*,26µM*
COC1=CC(=O)OC(c2ccc(C#N)cc2)C1 (stereo unspecified),0,9%,-9%,1%,4%
O=C(NC(c1ccc(F)cc1)c1ccc2ccccc2n1)C1CCN(CCOc2ccc(Cl)cc2)CC1 (stereo unspecified),-27,21µM*,21µM*,21µM*,u
CCCCCCNC(=O)O[C@H]1Cn2c(=O)n(CCCCCC)c(=O)n2[C@@H]2CN(S(=O)(=O)c3ccc(C)cc3)C[C@]12O,u,u,21µM*,u,u
CC(=O)C1=CCC(c2ccc(F)cc2)N(S(=O)(=O)c2ccc(C)cc2)C1 (stereo unspecified),-11,u,18µM*,7%,7%
SMILES,IL1B secr inh,DT40 TDP1 CPT,DT40 TDP1 no CPT,HT1080 IDH1KD tx,HT1080NT lethal
COc1cc(Cl)ccc1OC1(C)CCN(Cc2ccc3ccccc3c2)C1 (stereo unspecified),13,u,23µM*,u,u
O=C(C1CC1)N1CCc2cc(Br)cc(S(=O)(=O)N3CCN(c4cccc(C(F)(F)F)c4)CC3)c21,x,u,8.2µM*,x,x
O=C(NC(=S)Nc1ccccc1N1CCCC1)c1ccco1,x,-21%,u,-1%,1%
Cc1ccccc1OCc1nc(-c2ccc(NC(=O)c3ccco3)cc2)no1,0,u,23µM*,-20%,-14%
Cc1ccc(OCCOc2cccc(Br)c2)c([N+](=O)[O-])n1,-71*,0%,-22%,-12%,-5%
CCNc1nc(NCC)n2c(SCC(=O)Nc3ccc(NC(C)=O)cc3)nnc2n1,19,-14%,5%,12%,0%
Cc1cc(C)c(NC(=O)CNC(=O)COC(=O)Cc2ccccc2C)c(C)c1,-4,-7%,-31%,-5%,4%
CC1(C(=O)NCc2ccccc2)CSCC(=O)N1CCOc1ccccc1 (stereo unspecified),-11,-26%,-24%,-7%,-12%
O=C(CSc1nnc(-c2ccccn2)n1Cc1ccco1)c1ccc(-c2ccccc2)cc1,-11,29µM*,u,2%,1%
CCOc1ccc(S(=O)(=O)NCCC(=O)NCC(c2ccc(OC)cc2)N2CCOCC2)cc1 (stereo unspecified),u,-12%,u,-1%,1%
COc1ccc(C2Nc3cccc4cccc(c34)N2)cc1Br,19,u,u,-6%,-20%
CC(=O)C(Sc1ccc2nnc(-c3cccnc3)n2n1)C(C)=O,-10,-14%,-24%,-1%,-4%
Cc1ccc(N2C(=O)C3C4C=CC(CNC(=S)N5CCN(c6cccc(C)c6)C(C)C5)(O4)C3C2=O)cc1 (stereo unspecified),27,9.2µM*,4.6µM*,-3%,30%
COc1ccc(-n2nnc3c(SC(C(C)=O)C(=O)N(C)C)ncnc32)cc1 (stereo unspecified),0,18µM*,16µM*,18%,3%
Cc1cc(NC(=O)C2CCC2)n(-c2ccccn2)n1,-9,u,u,-9%,-5%
C/C(CC(=O)NCCc1ccccc1)=N\NC(=O)COc1ccc(Br)cc1,-24,-13%,-23%,6%,-3%
Cc1cc2c(cc1C)-n1nnnc1C(N1CCCNCC1)C(=O)N2 (stereo unspecified),21,u,-17%,-4%,8%
O=C(NNC(=O)c1cc2ccccc2o1)c1ccncc1,25,-6%,9%,16%,12%
O=C(/C=C/c1ccc(S(=O)(=O)NCc2ccco2)cc1)NCc1ccccc1Cl,u,u,18µM*,u,u
Cc1ccc(CNc2nc3c(c(=O)n(C)c(=O)n3C)n2Cc2ccc(Cl)cc2)cc1,x,1%,u,x,x
